# In the library only some 12% were active in any assay of this set; here they are far more common.
# Shiga inhibitor – inhibitors of Shiga toxin in Vero cells; Vero cells, Shiga toxin protein synthesis inhibition reporter; 290,000 tested, 9.2% active; inhibition, % at 38.7 µM; in the data active = inhibition mostly above about 28%, no sharp cut-off; inactive = mostly below about 43%; also: 0% is about no effect
# Cycloheximide cs – counter-screen for Shiga toxin inhibitors: cycloheximide protein synthesis inhibition. cell reporter, cycloheximide protein synthesis inhibition counterscreen. AID 2314. max response, %. 300,000 tested, 12% active; in the data active = max response mostly above about 13%, no sharp cut-off; inactive = mostly below about 14%; also: read at 38.3 µM for the half of the compounds with a filed dose; 0% is about no effect
# NS1 inh – inhibitors of influenza NS1 protein function; Potency, µM (highest dose often 46.1 µM), for inactives: at the top dose activity, positive = more growth; 270,000 tested, 0.4% active; AID 2326; also: potency is read from the fitted curve at half-maximal effect; actives are rising curves; nearly all actives have a fitted effect of over 50% in size
#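 Recovery from NS1-induced slow growth read by OD600 in budding yeast switched to galactose assay medium (pH 6.0, -URA) at 1:100 dilution. Compound 23 nl per well; the matching strain lacking NS1 serves as control.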
# SARS PLP yeast – inhibitors of SARS-CoV papain-like protease in yeast; AID 485353; 330,000 tested, 0.19% active; Potency, µM (doses to about 32.9 µM), without a hit: top-dose activity, positive = growth rescue, usual class: activators; S. cerevisiae expressing SARS-CoV PLpro, growth rescue; also: potency is read from the fitted curve at half-maximal effect; 0% is about no effect; nearly all actives have a fitted effect of over 55% in size
# * = called active by the depositor; ? = inconclusive; / = not tested or not shown; + = active, no number. Unless noted, calls follow the shape of the full dose curve.
SMILES,Shiga inhibitor,Cycloheximide cs,NS1 inh,SARS PLP yeast
CC(C)(C)NC(=O)c1ccc2c(c1)C(=O)N(C1CCCCC1)C2=O,80*,48*,-6%,-1%
CCCCN1CCc2c([nH]c3ccccc23)C1=O,95*,35*,-16%,-1%
O=C(NC1CCC(O)CC1)c1ccc(-c2ccc(Cl)cc2)o1 (stereo not given),/,/,/,-1%
CC1CCC2C(=O)N(c3ccc(S(=O)(=O)c4ccccc4)cc3)C(=O)C2C1 (stereo not given),-2,-3,6%,-1%
Cc1ccnc(NC(=O)c2cccc(S(=O)(=O)N3CCCC3)c2)c1,22,25*,0%,1%
CCOC(=O)c1cnc2c(C)c(C)ccc2c1NCCN1CCOCC1,-4,1,24%,-3%
O=C(Nc1ccc2[nH]ncc2c1)c1cccc(F)c1,65*,29*,-3%,-2%
O=Nc1c2cc(-c3ccccc3)[nH]nc-2c2ccccc12,101*,37*,/,-2%
CCc1nnc(NS(=O)(=O)c2ccc(N/C=C\C(=O)c3ccc4ccccc4c3)cc2)s1,3,24*,-8%,-9%
CCCCCCCCCCCC(=O)N/N=C/c1ccco1,-24,-4,5%,-8%
COc1ccc(N=C2C(=Nc3ccc(OC)cc3)N(c3ccc(N(C)C)cc3)C(=S)N2c2ccc(OC)cc2)cc1,-6,1,0%,-11%
O=C(NC(C1CC1)C1CC1)C1CCC(=O)N(CCCN2CCCC2=O)C1 (stereo not given),13,17*,-10%,-4%
C[C@@H](N=C(N)N)C(=O)O,/,/,-3%,/
NS(=O)(=O)c1cccc(NC(=S)NC(=O)C23CC4CC(CC(C4)C2)C3)c1,66*,23*,28%,10%
COCC(=O)Nc1ccccc1C#N,-5,-1,-1%,-3%
CC(=O)c1ccc(OC(=O)c2nc(-c3ccccc3)oc2C)cc1,-1,4,0%,-2%
COC(=O)c1ccccc1NC(=O)Cn1nc2n(C)c3ccccc3n2c(=O)c1=O,4,7,-3%,-8%
O=C(CN1C(=O)c2ccccc2S1(=O)=O)NCCSCc1ccccc1Cl,27,13*,3%,2%
CCc1ccc(C(=O)Nc2nnn(CC)n2)cc1,13,11*,3%,-11%
Cc1c(C(=O)NCc2ccco2)oc2ccc(Br)cc12,/,/,/,-3%
Cc1ccc(C)c(OCc2ccc(C(=O)NN)o2)c1,10,11,7%,-2%
COc1ccc(C2=C(SC)CC2=NC(C)(C)C)cc1,30,13*,2%,14%
COc1cccc(NC(=O)N2CCN(C(=O)C(Cc3ccc(OC)c(OC)c3)NC(C)=O)CC2)c1 (stereo not given),3,-2,-5%,-1%
Cc1cc(C)c2cc(C(=O)Nc3ccccc3)[nH]c2c1,72*,42*,-3%,-1%
Brc1ccc(-c2cn3nc4c(nc3n2)CCCC4)cc1,122*,46*,-24%,1%
SMILES,Shiga inhibitor,Cycloheximide cs,NS1 inh,SARS PLP yeast
Cc1ccc(SCCC(=O)Nc2nccs2)cc1,61,9,/,4%
Cc1ccc(N(CC(=O)NC(C)C)C(=O)CCC(=O)Nc2ccccn2)cc1,-5,1,1%,-4%
CCCCCOC(=O)Nc1nnc(CCC)s1,41,28*,-2%,16%
O=C(/C=C/c1ccco1)Nc1ccc(N2CCCC2)cc1,66*,68*,16%,-19%
COC(=O)c1ccccc1NC(=O)/C=C/C(=O)O,-11,-3,28%,?
Clc1ccc(CNc2ncccn2)cc1,43*,26*,2%,1%
Cc1cc(C)c(C#N)c(SCc2ccccc2)n1,-7,-1,-19%,12%
c1ccc(-c2n[nH]c3c2oc2ccccc23)cc1,72*,53*,/,/
O=C(c1ccc(C(F)(F)F)cc1)C1CCCN(C(=O)CCc2cnccn2)C1 (stereo not given),39,7,-1%,-1%
CC(C)(C)NC(=O)COC(=O)CNC(=O)c1cc(Cl)cc([N+](=O)[O-])c1,-6,-7,-4%,-2%
Nc1c(-c2ccccc2)cnn1-c1cccc([N+](=O)[O-])c1,81*,31*,-27%,-2%
CC(C)OC(=O)CSc1nc2ccccc2s1,64*,49*,10%,-3%
CCOc1ccc(/C=C/c2nc(C#N)c(NCCCOC)o2)cc1,6,-2,0%,-6%
O=C(O)CCc1ccc(S(=O)(=O)Nc2ccccc2C(=O)NCCc2ccccc2)cc1,80*,30*,11%,-6%
